{"source": "PubChem BioAssay (NCI)", "note": "Values joined by “and” are separate entries in the source; they are usually repeats but may differ in a detail not shown here. Equal entries are not always repeated. Compounds without any hit were thinned out: in the full panel of roughly 83,000, 20% have a hit.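 The endpoint reported here, percent growth, reads 100 for growth as untreated, 0 for no net growth and -100 for all cells dead.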 Active and inactive are the calls of the source. Rule for the calls: active = growth percent below 10; inactive = the rest."}
{"test_system": "MDA-MB-468 breast", "experiment": "NCI-60 one-dose screen, 48 h (100 = growth as untreated, 0 = no growth, -100 = all killed)", "conditions": "10 µM unless noted"}
{"smiles": "COc1ccc2nc3ccccc3c(NCc3ccc(Cl)cc3)c2c1", "growth": "-30.6% (active)"}
{"smiles": "C#CCOc1cccc(Nc2ncnc3cc(NC(=O)C=C)ccc23)c1", "growth": "-24.9% (active)"}
{"smiles": "Cc1ccc(N=c2nc3sc4c(C)ccc(C)c4n3c(N)c2C#N)cc1", "growth": "115% (inactive)"}
{"smiles": "O=C(O)CCCCCN1C(=O)/C(=C/c2ccc(O)c(O)c2)SC1=S", "growth": "103% (inactive)"}
{"smiles": "Cn1cc(-c2cnn3c(N)c(Br)c([C@@H]4CCCNC4)nc23)cn1", "growth": "67.5% (inactive)"}
{"smiles": "COc1cc(CNS(=O)(=O)c2ccc(C)cc2)ccc1OCc1cn(-c2ccc(Br)cc2)nn1", "growth": "95.5% (inactive)"}
{"smiles": "Nc1ccc2c(O)cc(S(=O)(=O)O)cc2c1", "growth": "110% (inactive)"}
{"smiles": "C=C1C(=O)O[C@@H]2[C@@H]3O[C@@](C)(CC/C=C(\\C)CCC[C@@H]2C)[C@H](O)C[C@@H]13", "growth": "-24.9% (active)"}
{"smiles": "NC(=O)c1cccc(-n2ccc3cc(NC(=O)Nc4cc(C(F)(F)F)cc(C(F)(F)F)c4)ccc32)n1", "growth": "40.7% (inactive)"}
{"smiles": "CCCCCCCCCCSC(=N)N", "growth": "-83.1% (active)"}
{"smiles": "CC1OC(O[C@@H]2[C@H](O)C(CO)OC(O[C@H]3COC(O[C@H]4CC[C@]5(C)[C@H]6CC[C@]78OC[C@@]9(CCC(C)(C)C[C@H]97)[C@H](O)C[C@@]8(C)[C@]6(C)CC[C@H]5C4(C)C)[C@@H](OC4OC(CO)[C@@H](O)[C@@H](O)[C@@H]4O)[C@@H]3O)[C@H]2OC2OC[C@@H](O)[C@@H](O)[C@@H]2O)[C@@H](O)[C@@H](O)[C@H]1O", "note": "(stereo not given in full)", "growth": "-39.3% (active)"}
{"smiles": "CSc1ccc(N2C(=N)C(=S)N(c3ccc(C)cc3)C2=O)cc1", "growth": "121% (inactive)"}
{"smiles": "O=C(Nc1cccc(-n2ccc3c(NC(=O)c4ccccc4)nccc32)c1)c1ccc(N2CCOCC2)c(C(F)(F)F)c1", "growth": "-2.66% (active)"}
{"smiles": "COc1cc(-c2nn(C(C)(C)C)cc2-c2ccnc(NCCCNS(=O)(=O)c3ccc(C)cc3)n2)ccc1Cl", "growth": "79% (inactive)"}
{"smiles": "COc1ccc2c(c1)c(-c1nc(-c3cn(C)c4ncccc34)cs1)cn2CCN", "growth": "16.1% (inactive)"}
{"smiles": "c1ccc(N2CCN(c3nncc4ccccc34)CC2)nc1", "growth": "93.3% (inactive)"}
{"smiles": "COc1cc2nc(Cl)nc(Nc3cccc(C(=O)/C=C/c4ccccc4)c3)c2cc1OC", "growth": "68.9% (inactive)"}
{"smiles": "COc1ccc(-c2cc(=O)c3c(O)cc(O)cc3o2)cc1", "growth": "121% (inactive) and 96.2% (inactive)"}
{"smiles": "COc1ccccc1C(=O)Nc1cccc(-c2cc(=O)c3c(OC)c(OC)c(OC)cc3o2)c1", "growth": "39.2% (inactive)"}
{"smiles": "O=C1Nc2ccccc2/C1=N/N=C/c1c[nH]c2ccccc12", "growth": "84.8% (inactive)"}
{"smiles": "COc1ccc(/C=C2\\CS(=O)(=O)C/C(=C\\c3ccc(OC)cc3)C2=O)cc1", "growth": "-85.3% (active)"}
{"smiles": "CCCCCCCCCCCCCCCCCCOc1ccccc1CC(=O)NCC[N+]1(C)CCCCC1", "growth": "7.37% (active)"}
{"smiles": "CCc1ccccc1-n1c(N)c(C#N)c(-c2ccc(N(C)C)cc2)c(C#N)c1=O", "growth": "116% (inactive)"}
{"smiles": "COc1cccc(NC(=O)Nc2ccc(Oc3ncnc4[nH]c(C)c(C)c34)cc2)c1", "growth": "125% (inactive)"}
{"smiles": "N#CC(C#N)=Cc1cc2ccccc2nc1Oc1ccc(C(F)(F)F)cc1", "growth": "86.1% (inactive)"}
{"smiles": "C=CC[Se]C(=O)Cc1c(C)n(C(=O)c2ccc(Cl)cc2)c2ccc(OC)cc12", "growth": "-37.5% (active)"}
{"smiles": "Cc1ccc(C(=O)N2C/C(=C/c3ccc(F)cc3)C(=O)/C(=C/c3ccc(F)cc3)C2)cc1", "growth": "79.5% (inactive)"}
{"smiles": "CCN(CC)CCOc1ccc(/C=N/Nc2nc3c([nH]2)c(=O)n(C)c(=O)n3C)cc1", "growth": "102% (inactive) and 121% (inactive)"}
{"smiles": "c1ccc(Cn2cc3c(c2)-c2oncc2CC3)cc1", "growth": "47.2% (inactive)"}
{"smiles": "c1ccc2c(NCCCN3CCOCC3)c3oc4ccccc4c3nc2c1", "growth": "-53.6% (active)"}
{"smiles": "CCCc1c(C)nc2scc(-c3ccc(Cl)cc3)n2c1=O", "growth": "97.9% (inactive)"}
{"smiles": "CN=C1C=C/C(=N/N=c2/ccn(O)cc2C)C=C1C", "growth": "83.1% (inactive)"}
{"smiles": "Cc1cc(N2CCCCC2)nc(N(CCNc2ccnc3cc(Cl)ccc23)Cc2ccco2)n1", "growth": "-0.362% (active)"}
{"smiles": "Cc1cc(/C=C\\c2ccc3ccccc3[n+]2C)c(O)c2ncccc12", "growth": "-27% (active)"}
{"smiles": "COc1ccc([C@H]2[C@H](O)C(=O)N2c2cc(OC)c(OC)c(OC)c2)cc1F", "growth": "26.4% (inactive)"}
{"smiles": "CC(C)=CC(=O)OCC(=O)O[C@@H]1C[C@]2(C(C)C)O[C@@]1(C)[C@@H]1CC[C@@H](C)[C@H]1[C@@H]2OC(=O)/C=C/c1ccccc1", "growth": "64.3% (inactive)"}
{"smiles": "COc1ccccc1C1=C(Br)C(=O)c2nc(C)ccc2C1=O", "growth": "107% (inactive)"}
{"smiles": "O=C(CN1N=C(c2ccc(F)cc2)CCC1=O)Nc1nc2ccccc2s1", "growth": "97.7% (inactive)"}
{"smiles": "C#C[C@@]1(O)[C@@H](CO)O[C@@H](n2cnc3c(-c4ccccc4)ncnc32)[C@@H]1O", "growth": "111% (inactive)"}
{"smiles": "CC/C=C\\C[C@H](O)C/C=C1/C(=O)C=C[C@@]1(C)C/C=C\\CCCC(=O)OC", "growth": "105% (inactive)"}
